# Source: PubChem BioAssay (Tox21)
# Inconclusive results are not listed. Calls of active or inactive are those of the source. The call rests on the fitted dose curve; in most records, active means well fitted inhibition curve with a large enough effect in the repeat runs; inconclusive means weak or mixed curves, or effect the other way; inactive means no such curve, though single readings can be large or run the other way.
# Target: Androgen receptor (Homo sapiens) (UniProt P10275)
# Test: qHTS assay to identify small molecule antagonists of the androgen receptor (AR) signaling pathway using the MDA cell line (AID 743042; further: nearly all actives have a fitted effect of over 55% in size)
# Settings: MDA-kb2 AR-luc, MMTV luciferase, R1881 antagonist, 16 h; series mostly up to 70.3 µM; activity change, negative = inhibition: at the top concentration
# How it was run: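 Antagonist mode: compounds plus R1881 agonist added to MDA-kb2 AR-luc cells, incubated 16 h at 37C. Luciferase reporter luminescence quantified, with multiplexed CellTiter-Fluor readout for cell viability.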
# On the % scale 0 is the no-effect control and ±100 the full control effect; potency means the concentration at half of the fitted maximal effect.
# Androgen receptor (Homo sapiens), sequence (P10275 whole entry, looked up): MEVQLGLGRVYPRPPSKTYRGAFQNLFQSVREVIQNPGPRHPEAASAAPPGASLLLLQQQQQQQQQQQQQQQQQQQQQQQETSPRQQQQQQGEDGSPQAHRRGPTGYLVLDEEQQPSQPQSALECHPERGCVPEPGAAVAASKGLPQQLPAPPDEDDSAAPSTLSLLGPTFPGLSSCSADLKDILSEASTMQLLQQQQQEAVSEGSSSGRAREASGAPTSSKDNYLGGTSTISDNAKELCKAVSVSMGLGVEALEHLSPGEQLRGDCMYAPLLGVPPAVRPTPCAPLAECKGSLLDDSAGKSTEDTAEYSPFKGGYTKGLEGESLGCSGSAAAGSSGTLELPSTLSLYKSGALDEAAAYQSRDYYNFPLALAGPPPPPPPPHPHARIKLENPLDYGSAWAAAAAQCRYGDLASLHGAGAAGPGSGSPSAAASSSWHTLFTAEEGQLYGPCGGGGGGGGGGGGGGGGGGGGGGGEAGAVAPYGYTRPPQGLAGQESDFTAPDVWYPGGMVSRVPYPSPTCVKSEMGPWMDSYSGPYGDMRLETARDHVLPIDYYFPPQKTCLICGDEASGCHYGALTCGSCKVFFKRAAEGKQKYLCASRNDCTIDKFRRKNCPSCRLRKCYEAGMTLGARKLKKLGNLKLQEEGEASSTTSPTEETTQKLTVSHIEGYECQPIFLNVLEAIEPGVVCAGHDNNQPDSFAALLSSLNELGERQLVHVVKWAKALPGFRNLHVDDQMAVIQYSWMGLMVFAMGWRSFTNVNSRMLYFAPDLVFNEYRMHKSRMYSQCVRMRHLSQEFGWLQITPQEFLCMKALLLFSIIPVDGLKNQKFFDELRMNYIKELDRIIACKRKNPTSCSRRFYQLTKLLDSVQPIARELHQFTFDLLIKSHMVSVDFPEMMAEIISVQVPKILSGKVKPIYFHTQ
Structure (SMILES),"activity change, negative = inhibition",Potency
Nc1c(Cl)cc(Cl)cc1[N+](=O)[O-],-11.3% (inactive),
COC(=O)C1=C(C)NC(C)=C(C(=O)OC(C)(C)CN(C)CCC(c2ccccc2)c2ccccc2)C1c1cccc([N+](=O)[O-])c1 (stereo not given),,29.8 µM (active)
O=C(c1ccccc1)c1ccc(O)cc1,-1.81% [at 95 µM] (inactive),
CCN(CC)C(=O)/C(C#N)=C/c1cc(O)c(O)c([N+](=O)[O-])c1,-1.66% (inactive),
COc1cc(OC)c2ccc(=O)oc2c1,60.4% (inactive),
